The values that follow come from PubChem BioAssay (NCATS).

A number with no mark means an inactive call. Results filed as inconclusive are left out. Active and inactive are the calls of the source. Unless noted, calls follow the shape of the dose curve; as a rule, active = well fitted curve in the direction sought with a large enough effect; inconclusive = small, poorly fitted or top-dose-only effect, or another doubt; inactive = no such curve, though single readings can be large; an effect the other way counts as inactive or inconclusive.

For assay [1], the target named is Cytochrome P450 2C9 (Homo sapiens) (UniProt P11712). Put plainly: qHTS Assay for Inhibitors and Substrates of Cytochrome P450 2C9 (AID 883). Also: % is scaled to controls: 0 for no effect and ±100 for the full control effect; nearly all actives have a fitted effect of over 60% in size. The method in brief:
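Turnover of Luciferin-H (100uM, KM) by 10nM human CYP2C9 was measured over 60 min at 37C with NADPH regeneration; inhibitors and some substrates reduce luminescence. Data normalized to sulphaphenazole 57uM.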
On the technique in general: qHTS replaces the single test concentration by a dilution series.

Assay [2] concerns the target Cytochrome P450 3A4 (Homo sapiens) (UniProt P08684). Put plainly: qHTS Assay for Inhibitors and Substrates of Cytochrome P450 3A4 (AID 884). Also: nearly all actives have a fitted effect of over 50% in size. Also: potency is read from the fitted curve at half-maximal effect. As to activity change, negative = inhibition: series mostly up to about 57 µM; % is scaled to controls: 0 for no effect and ±100 for the full control effect. In short, it runs like this: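 Luminescent readout of luciferin produced by CYP3A4 (20 nM) dealkylation of Luciferin-PPXE, 25 uM (its KM). NADPH-driven reaction ran 60 min at RT after 10 min compound preincubation; data scaled to 57 uM ketoconazole as 100% inhibition.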

For assay [3] the target is unchanged. Kind of assay: qHTS Assay for Activators of Cytochrome P450 3A4 (AID 885). Also: nearly all actives have a fitted effect of over 65% in size. In short, it runs like this:
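Activators are scored by enhanced luminescence from CYP3A4 conversion of luciferin-PPXE (25uM, equal to KM) to luciferin, after 60 min at RT with an NADPH-regenerating system.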

Assay [4] addresses Cytochrome P450 2D6 (Homo sapiens) (UniProt P10635). Kind of assay: qHTS Assay for Inhibitors and Substrates of Cytochrome P450 2D6 (AID 891). Also: nearly all actives have a fitted effect of over 60% in size. Also: potency is read from the fitted curve at half-maximal effect.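 As to activity change, negative = inhibition: luciferin methyl ether substrate demethylated by CYP2D6 with NADPH regeneration; % is scaled to controls: 0 for no effect and ±100 for the full control effect.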 In short, it runs like this:
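Luminescent read-out of luciferin formed by 5 nM human CYP2D6 demethylating 30 uM Luciferin-ME EGE (Km level) over 60 min at room temperature after NADPH regeneration addition. Data normalized to full inhibition by 1.43 uM quinidine.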

For assay [5], the target named is Cytochrome P450 2C19 (Homo sapiens) (UniProt P33261). Kind of assay: qHTS Assay for Inhibitors and Substrates of Cytochrome P450 2C19 (AID 899). Also: % is scaled to controls: 0 for no effect and ±100 for the full control effect; nearly all actives have a fitted effect of over 60% in size. The method in brief:
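Reactions contain 5nM enzyme, 10uM Luciferin-H EGE (KM) and 50mM KPO4; compound preincubates 10 min at 37C, NADPH regeneration starts turnover for 60 min. Luminescence after detection reagent gives activity.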

Assay [6] is described as follows: qHTS for Inhibitors of Plasmodium falciparum (7G8) proliferation (AID 504316). Also: nearly all actives have a fitted effect of over 65% in size. Also: potency is read from the fitted curve at half-maximal effect.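 As to activity change, negative = inhibition: series mostly up to about 6.7 µM; 0% = DMSO vehicle and -100% = 0.29 µM artemisinin full kill.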 In short, it runs like this: (§1)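 Parasite growth measured as SYBR Green DNA fluorescence (ex 485, em 535 nm) after overnight lysis following 72 h culture at 37 °C, 0.3% parasitemia, 2.5% hematocrit. Values normalized against DMSO and 0.29 uM artemisinin controls, with plate-stack correction.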

Assay [7] concerns the target Atrial natriuretic peptide receptor 1 (Homo sapiens) (UniProt P16066). Put plainly: Natriuretic polypeptide receptor (hNpr1) antagonism - Pilot CMLD screen (AID 1347052; calls by dose curve;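 also: cGMP level read as GloSensor luciferase luminescence after agonist stimulation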; also: potency is read from the fitted curve at half-maximal effect;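 as to activity change, negative = inhibition: HEK293 cells with hNpr1 stimulated by hNppA peptide at 0.1 nM; series mostly up to about 9.2 µM; % is scaled to controls: 0 for no effect and ±100 for the full control effect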).
Assay [8] is described as follows: qHTS for Inhibitors of Plasmodium falciparum (HB3) proliferation (AID 504318). Also: nearly all actives have a fitted effect of over 60% in size. Also: potency is read from the fitted curve at half-maximal effect.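 As to activity change, negative = inhibition: 0% = DMSO vehicle and -100% = artemisinin control.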 The method in brief:
as §1

The nature of assay [9]: qHTS for Inhibitors of Plasmodium falciparum (CP250) proliferation (AID 504320). Also: potency is read from the fitted curve at half-maximal effect.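 As to activity change, negative = inhibition: plate controls were DMSO vehicle for no effect and 0.29 µM artemisinin control for full effect.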 In short, it runs like this: as §1

Chain of Cytochrome P450 3A4 (Homo sapiens) (P08684 whole entry, looked up): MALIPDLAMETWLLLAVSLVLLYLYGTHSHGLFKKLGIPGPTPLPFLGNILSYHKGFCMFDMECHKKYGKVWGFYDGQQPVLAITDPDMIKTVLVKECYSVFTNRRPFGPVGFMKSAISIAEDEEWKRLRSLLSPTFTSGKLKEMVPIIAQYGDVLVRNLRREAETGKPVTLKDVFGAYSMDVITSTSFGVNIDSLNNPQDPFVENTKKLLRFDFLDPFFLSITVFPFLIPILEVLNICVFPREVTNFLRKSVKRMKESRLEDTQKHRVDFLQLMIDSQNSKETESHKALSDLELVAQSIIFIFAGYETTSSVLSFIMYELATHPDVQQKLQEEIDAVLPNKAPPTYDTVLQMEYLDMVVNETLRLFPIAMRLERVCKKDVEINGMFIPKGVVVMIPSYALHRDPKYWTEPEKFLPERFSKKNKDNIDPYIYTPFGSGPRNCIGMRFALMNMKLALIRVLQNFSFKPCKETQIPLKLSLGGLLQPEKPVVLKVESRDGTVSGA
Chain of Cytochrome P450 2C9 (Homo sapiens) (P11712 whole entry, looked up): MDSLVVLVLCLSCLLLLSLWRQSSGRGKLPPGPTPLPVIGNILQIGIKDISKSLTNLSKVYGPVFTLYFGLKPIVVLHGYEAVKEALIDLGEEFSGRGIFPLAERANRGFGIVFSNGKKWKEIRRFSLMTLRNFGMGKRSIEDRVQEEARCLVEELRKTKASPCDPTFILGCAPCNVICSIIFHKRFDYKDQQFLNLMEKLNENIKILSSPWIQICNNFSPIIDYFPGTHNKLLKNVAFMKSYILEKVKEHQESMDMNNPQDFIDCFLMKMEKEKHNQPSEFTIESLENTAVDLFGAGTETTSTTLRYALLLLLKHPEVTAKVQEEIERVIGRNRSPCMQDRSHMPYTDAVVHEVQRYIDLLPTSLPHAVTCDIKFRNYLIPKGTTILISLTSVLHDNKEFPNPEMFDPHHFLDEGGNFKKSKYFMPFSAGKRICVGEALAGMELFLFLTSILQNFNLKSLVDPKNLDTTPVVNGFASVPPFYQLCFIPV
Chain of Cytochrome P450 2D6 (Homo sapiens) (P10635 whole entry, looked up): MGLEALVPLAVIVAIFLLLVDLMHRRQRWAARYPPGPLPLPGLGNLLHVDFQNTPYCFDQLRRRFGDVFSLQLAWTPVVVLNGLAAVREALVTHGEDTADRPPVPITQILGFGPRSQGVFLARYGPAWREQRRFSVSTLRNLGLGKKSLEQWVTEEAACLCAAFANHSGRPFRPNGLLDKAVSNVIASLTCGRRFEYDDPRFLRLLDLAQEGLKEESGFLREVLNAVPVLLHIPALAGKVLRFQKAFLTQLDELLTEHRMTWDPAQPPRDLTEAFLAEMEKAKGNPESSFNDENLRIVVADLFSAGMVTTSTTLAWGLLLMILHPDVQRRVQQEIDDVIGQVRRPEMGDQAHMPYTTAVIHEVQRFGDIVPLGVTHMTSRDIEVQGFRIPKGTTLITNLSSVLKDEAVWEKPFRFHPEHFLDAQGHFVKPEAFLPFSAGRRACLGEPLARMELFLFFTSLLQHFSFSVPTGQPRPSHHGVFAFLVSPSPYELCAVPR
Chain of Cytochrome P450 2C19 (Homo sapiens) (P33261 whole entry, looked up): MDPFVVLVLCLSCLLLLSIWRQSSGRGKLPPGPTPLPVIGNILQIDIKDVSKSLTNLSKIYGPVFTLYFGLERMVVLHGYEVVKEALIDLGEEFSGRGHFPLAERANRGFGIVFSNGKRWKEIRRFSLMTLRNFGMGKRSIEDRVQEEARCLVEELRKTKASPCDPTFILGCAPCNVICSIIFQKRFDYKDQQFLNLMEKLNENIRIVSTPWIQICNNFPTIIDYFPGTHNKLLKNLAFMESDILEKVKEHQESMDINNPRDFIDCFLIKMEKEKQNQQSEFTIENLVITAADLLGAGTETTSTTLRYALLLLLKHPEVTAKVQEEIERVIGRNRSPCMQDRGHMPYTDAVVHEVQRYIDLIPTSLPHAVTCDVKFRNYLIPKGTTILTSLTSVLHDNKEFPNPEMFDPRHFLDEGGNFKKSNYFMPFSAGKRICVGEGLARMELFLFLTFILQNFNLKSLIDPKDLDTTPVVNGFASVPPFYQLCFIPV
Chain of Atrial natriuretic peptide receptor 1 (Homo sapiens) (P16066 whole entry, looked up): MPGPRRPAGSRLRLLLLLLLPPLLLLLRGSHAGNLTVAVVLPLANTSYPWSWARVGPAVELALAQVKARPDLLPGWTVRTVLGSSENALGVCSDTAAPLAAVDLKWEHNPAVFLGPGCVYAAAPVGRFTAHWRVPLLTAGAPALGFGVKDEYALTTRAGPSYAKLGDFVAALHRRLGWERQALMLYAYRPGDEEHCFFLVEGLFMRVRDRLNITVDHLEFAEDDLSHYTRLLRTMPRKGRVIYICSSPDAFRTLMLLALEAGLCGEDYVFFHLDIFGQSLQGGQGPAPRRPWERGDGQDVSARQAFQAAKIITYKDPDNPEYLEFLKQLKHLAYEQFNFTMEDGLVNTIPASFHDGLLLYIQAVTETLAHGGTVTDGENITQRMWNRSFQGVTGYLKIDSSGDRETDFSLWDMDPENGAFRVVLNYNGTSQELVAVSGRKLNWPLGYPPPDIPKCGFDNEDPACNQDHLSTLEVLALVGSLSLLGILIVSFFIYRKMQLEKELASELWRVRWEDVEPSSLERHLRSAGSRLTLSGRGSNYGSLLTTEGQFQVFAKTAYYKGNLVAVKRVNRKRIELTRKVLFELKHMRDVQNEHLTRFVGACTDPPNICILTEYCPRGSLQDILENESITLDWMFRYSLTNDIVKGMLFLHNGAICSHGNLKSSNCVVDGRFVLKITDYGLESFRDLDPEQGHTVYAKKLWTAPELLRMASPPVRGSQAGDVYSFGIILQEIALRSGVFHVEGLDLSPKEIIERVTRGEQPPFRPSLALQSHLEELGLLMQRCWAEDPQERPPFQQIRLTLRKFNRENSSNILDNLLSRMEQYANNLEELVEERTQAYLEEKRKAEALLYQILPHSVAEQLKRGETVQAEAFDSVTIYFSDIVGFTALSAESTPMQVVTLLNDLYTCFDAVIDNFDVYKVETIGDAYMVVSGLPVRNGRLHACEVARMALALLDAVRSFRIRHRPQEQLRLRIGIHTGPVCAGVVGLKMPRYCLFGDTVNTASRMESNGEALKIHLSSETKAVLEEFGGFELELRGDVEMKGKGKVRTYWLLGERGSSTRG

Consider `CC(C)=CCC1(CC=C(C)C)C(=O)C(C(=O)c2ccccc2)=C2OC(C)(C)CCC2(CC=C(C)C)C1=O` (centres undefined), for which the values for the activity change, negative = inhibition in assay [1] and in [4] were -24.2% [at 11.4 µM] and 20.1% [at 11.4 µM], respectively. The Potency was 3.98 µM (active) in [2] and 1.69 µM (active) in assay [6]. Besides, the activity change, positive = activation in assay [3] is -69.3% [at 11.4 µM]. Also, the activity, negative = inhibition in assay [5] is -5.29% [at 11.4 µM]. The Potency result in assay [7] was “inactive”.

Consider `CCCCCCCC1=CC2=CC(=O)C(C)(O)C(=O)C2=CN1CCCC` (centres undefined), for which the values for the activity change, negative = inhibition in [1] and in assay [2] were 13.4% [at 11.4 µM] and -26.9% [at 11.4 µM], respectively. The Potency in assay [4] is 3.16 µM (active). The activity, negative = inhibition in assay [5] is 80.9% [at 11.4 µM]. The Potency entry in [6], in assay [8], in [9] and in assay [7] was “inactive” throughout.

On to `C=COC[C@H]1CN2[C@H](c3ccc(Br)cc3)[C@H](C)CC[C@H]2C(=O)O1`, for which the Potency result in assay [6] and in [7] was “inactive” throughout. In [9], the Potency is 1.9 µM (active).

On to `C[C@]12C[C@@](C)(C=C1C=Cc1ccc(F)cc1)C(=O)C[C@H]2c1ccc(F)cc1`, for which, in assay [8], the Potency was 1.69 µM (active). For the same compound, the Potency entry in assay [7] is “inactive”.

`C=CC[C@](C)(O)c1ccccc1`: in assay [6], the Potency is 1.51 µM (active). The Potency entry in [9] and in [7] was “inactive” throughout.

As for `CCN1C(=NCc2cc(OC)c(OC)c(OC)c2)NC(c2cccc(C(F)(F)F)c2)C(C(=O)OC)=C1C` (centres undefined), in assay [6], the Potency was 1.9 µM (active). Besides, the Potency result in assay [9] and in assay [7] was “inactive” each time.

For the compound `Cc1cc2c(c(=O)n1-c1ccccc1)[C@H]1O[C@](c3ccsc3)(Cc3ccccc31)O2`, the Potency in assay [6] was 1.51 µM (active). In addition, the Potency result in assay [9] and in assay [7] was “inactive” throughout.

Take `COCc1cc2cc3c(cc2c2c(C(=O)OC)c(C(=O)OC)c(C(=O)OC(C)(C)C)n12)OCO3`: the values for the Potency in assay [6] and in [7] were 1.51 µM (active) and 3.35 µM (active), respectively. In assay [9], the Potency result was “inactive”.

`COC(=O)C12C[C@@H](C)C3C(C)C(c4ccccc4C31)N2C(=O)C(F)(F)F` (some centres undefined): the Potency result in [6], in assay [9] and in assay [7] was “inactive” throughout.

In the case of `COc1cc2c(cc1OC)[C@@H]1O[C@](c3ccsc3)(C2)Oc2cc(C)n(Cc3ccccc3)c(=O)c21`, the Potency in assay [6] is 1.51 µM (active); in [7], 0.531 µM (active). Further, in assay [9], the Potency entry was “inactive”.

`c1ccc(C2NCCc3c2[nH]c2ccccc32)cc1` (centres undefined): the Potency entry in [6], in assay [8], in assay [9] and in [7] was “inactive” each time.

As to `COC(=O)C1=C(C(=O)OC)[C@@H]2N(Cc3ccccc3)c3ccccc3[C@@]23CCC(=O)N(CCc2ccccn2)C3=N1`, the Potency in [6] is 1.51 µM (active). Also, the Potency result in [9] and in assay [7] was “inactive” in each case.

Take `COC(=O)CC1OC1[C@H](C)[C@@H](OC)C(C)C` (some centres undefined): the Potency in [6] was 1.69 µM (active). In addition, the Potency entry in assay [9] and in assay [7] was “inactive” throughout.

Consider `C=CCOCCC=C1c2ccccc2[C@@H](OC)[C@@H]1C`, for which the Potency in [6] is 1.51 µM (active). The Potency result in assay [9] and in [7] was “inactive” throughout.

On to `O=C1CCCC2=C1[C@H]1O[C@](CCCCN3C(=O)c4ccccc4C3=O)(Cc3c1ccc1ccccc31)O2`, for which, in assay [6], the Potency is 1.69 µM (active). In addition, the Potency result in assay [9] and in [7] was “inactive” each time.

Turning to `C[C@@H]1CC[C@H]2C(=O)N(Cc3ccc(Cl)cc3)C[C@@H](O)CN2[C@H]1c1cccc(Br)c1`, the Potency in assay [6] was 1.51 µM (active). The Potency result in assay [9] and in assay [7] was “inactive” in each case.

`COc1ccc(O[C@H]2C=C[C@@H](c3ccccc3)O[C@H]2COC(=O)CCC(C)=NOCC[C@@H]2C=C[C@H](OC(C)=O)[C@@H](COC(C)=O)O2)cc1`: the Potency result in assay [8] and in assay [7] was “inactive” throughout.

For the compound `c1ccc(CNc2oc(-c3ccccc3)nc2-c2cccc3ccccc23)cc1`, the Potency in assay [8] was 3.29 µM (active). The Potency entry in [7] is “inactive”.

Take `COc1ccc(O[C@H]2C=C[C@@H](c3ccccc3)O[C@H]2CON=C(C)CCN2CCCCc3nc(C)c(C)cc32)cc1`: the Potency in assay [6] was 1.51 µM (active). In addition, the Potency entry in assay [9] and in assay [7] was “inactive” throughout.

On to `N#Cc1ccc2c(c1)C[C@]1(CCCCN3C(=O)c4ccccc4C3=O)Oc3c(c(=O)oc4ccccc34)[C@H]2O1`, for which, in [6], the Potency was 1.51 µM (active). Besides, the Potency entry in [9] and in [7] was “inactive” in each case.

Regarding `O=C1c2ccccc2C(=O)N1CCCC[C@]12Cc3ccccc3[C@H](O1)c1c(c3ccccc3oc1=O)O2`, the Potency in assay [6] is 1.51 µM (active); in [9] it was 1.69 µM (active). In assay [7], the Potency result is “inactive”.

As to `CCCCn1c(C)cc2c(c1=O)[C@H]1O[C@](CCCC)(Cc3cc(C#N)ccc31)O2`, the Potency in [6] is 1.9 µM (active). The Potency result in assay [9] and in assay [7] was “inactive” each time.

For the compound `CC(C)(C)OC(=O)C1=NOC2(C=CC(=O)C=C2)C1`, the activity change, negative = inhibition is -5.68% [at 11.4 µM] in assay [1], -24.2% [at 11.4 µM] in [2] and -10.1% [at 11.4 µM] in assay [4]. Also, the activity, negative = inhibition in [5] is 0.0773% [at 11.4 µM].

On to `COC1=C[C@H](C(=O)N[C@H]2CCCC[C@H]2NC(C)=O)[C@@]2(C)Cc3ccccc3[C@@H]2CC1=O`, for which the Potency entry in assay [9] and in [7] was “inactive” in each case.

Turning to `C[C@H]1CC[C@H]2C(=O)N(Cc3ccccc3)C[C@@H](O)CN2[C@H]1c1ccc(Br)cc1`, the Potency result in assay [9] and in assay [7] was “inactive” throughout.

As for `C=CCN1c2ccccc2[C@]23CCC(=O)N(CCc4ccccn4)C2=NC(C(=O)OC)=C(C(=O)OC)[C@H]13`, the Potency result in assay [9] and in assay [7] was “inactive” in each case.

`COC(=O)C1=C(C(=O)OC)[C@@H]2N(Cc3ccccc3)c3ccccc3[C@@]23C[C@@H](C(=O)OC)N(C(=O)NCc2ccccc2)C3=C1`: the Potency result in assay [9] and in assay [7] was “inactive” throughout.

For the compound `C#CCN1C(=O)[C@]2(O[C@H](COc3ccccc3)CC3=C2CCC3)c2ccccc21`, the Potency entry in assay [9] and in [7] was “inactive” in each case.

As to `COc1ccc2c(c1)O[C@@H](c1ccc3c(c1)OCO3)[C@H](OC(=O)Nc1cc(OC)c(OC)c(OC)c1)C2=O`, the Potency result in assay [9] and in assay [7] was “inactive” throughout.

On to `CC(C)(C)c1ccc(O[C@@H]2[C@H](O)CO[C@@H]2C=CC#Cc2ccccc2)cc1`, for which the Potency entry in assay [9] and in assay [7] was “inactive” throughout.

With `COc1cccc2c1[C@H](C=Cc1ccccc1)[C@@H]([C@H](O)CN=[N+]=[N-])OC2`, the Potency result in [9] and in assay [7] was “inactive” throughout.

As for `COc1ccc([C@]23Cc4cc(C#N)ccc4[C@H](O2)c2c(cc(C)n(-c4ccccc4)c2=O)O3)cc1`, the Potency entry in assay [9] and in assay [7] was “inactive” each time.

`C=CC[C@H]1C(=O)N2[C@@H](C[C@@H](C)[C@@H]2c2ccccc2)[C@@H](CC=C)C(=O)N2[C@H]1C[C@@H](C)[C@@H]2c1ccccc1`: the Potency entry in assay [9] and in [7] was “inactive” in each case.

`CC1(C)O[C@@H](C(O)(c2ccccc2)c2ccccc2)[C@H](C(O)(c2ccccc2)c2ccccc2)O1`: the Potency result in assay [9] and in assay [7] was “inactive” throughout.
